The structures appear in SMILES notation.

The results in this text go back to PMC5540273 (PLoS ONE, 2017).
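Also: KINOMEscan kinase panel screen.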

For the first test, the system named is WNK1. Conditions: concentration: 1 μM,replicates: in singlicate; n = 1.
With `CN1CCN(CCNc2nc3cc(Oc4ccc(NC(=O)Nc5cc(C(F)(F)F)ccc5F)cc4)ccc3[nH]2)CC1.Cl.Cl` [GW768504], the “%Inh” value amounted to 0%.
Regarding `CN(c1ccccc1CNc1nc(Nc2ccc3c(c2)CC(=O)N3)ncc1C(F)(F)F)S(C)(=O)=O`, the “%Inh” value worked out at 0%.
Regarding `C[C@@H](Oc1cc(-n2cnc3ccc(-c4ccncc4)cc32)sc1C(N)=O)c1ccccc1Cl` [GSK483724], the “%Inh” value stood at 46%.
Take `CC(=O)c1c(-c2ccncc2)[nH]c(-c2ccncc2)c1C` [GW493036]: the “%Inh” value is 14%.
Still for that read-out and setting: in the case of `N#Cc1cccc(C(=O)NC2CCN(c3ccnc(Nc4ccc(F)cc4)n3)C2)c1` (centres unmarked) [GSK1379708] it was 0%; in that of `CS(=O)(=O)c1cccc(CNc2nc(Nc3ccc4c(c3)[C@@H]3C[C@@H]4CNC3=O)ncc2C(F)(F)F)c1`, 0%; in that of `CCN1CCN(CCCC(=O)Nc2n[nH]c3nc(-c4ccc(O)cc4)c(Br)cc23)CC1` [SB-731579], 0%.
Regarding `Cc1ccc(Nc2ccnc(Nc3ccc4c(c3)CS(=O)(=O)C4)n2)cc1O.Cl` [GW579362], the “%Inh” value was 0%.
As for `C[C@@H](Oc1cc(-n2cnc3cc(-c4cnn(C)c4)ccc32)sc1C(N)=O)c1ccccc1Cl` [GSK580432], the “%Inh” value is recorded as 62%.
Consider `O=C1NCCc2[nH]c(-c3ccncc3)cc21`, for which the “%Inh” value is given as 0%.
The same measure, in the same setting: the figure for `c1ccc(Oc2ccc(Nc3ccnc4ccc(-c5ccccn5)cc34)cc2)cc1` [GW407034] is 20%.
Same read-out and setting: the figure for `NC(=O)Nc1sc(-c2ccc(F)cc2)cc1C(N)=O` [GW789449] is 0%; for `COc1cccc(CNC(=O)NC2CCN(c3ccnc(Nc4cc(OC)c(OC)c(OC)c4)n3)C2)c1` (centres unmarked) [GSK1379765] it is 4%; for `COC(=O)c1cccc(NC(=O)NC2CCN(c3ccnc(Nc4cc(OC)c(OC)c(OC)c4)n3)C2)c1` (centres unmarked) [GSK1379767] it is 0%.
Still for that read-out and setting: the figure for `CC(=O)Nc1nc2cnc(Nc3cc(NC(=O)c4cccc(CC(C)(C)C#N)c4)ccc3C)nc2s1` is 0%; for `C[C@@H]1CNc2c(sc3ccc4nc(-c5ccncc5)ccc4c23)C(=O)N1` it is 0%.
In the case of `Cl.Nc1n[nH]c2cc(-c3ccccn3)ccc12` [GSK2189892], the “%Inh” value worked out at 0%.
Same read-out and setting: in the case of `COc1cc2c(Nc3ccc(NC(=O)c4ccccc4)cc3)ncnc2cc1OCCCN1CCOCC1` [GSK301329] it was 1%; in that of `Cc1ccc2c(-c3ccnc(Nc4ccc(C(F)(F)F)cc4)n3)cnn2n1` [GW819776], 3%.
On the same count and under the same terms, the figure for `CC(C)S(=O)(=O)N1CCN(Cc2ccc3c(c2)nc(NC(=O)c2ccsc2)n3C[C@H](O)c2ccccc2)CC1` [GW635815] is 3%; for `NC(=O)c1ccc(-c2cc3ncnc(SCC(=O)O)c3s2)cc1` it is 0%.
For `CCn1c(-c2nonc2N)nc2cncc(Br)c21` [SB-738004], the “%Inh” value worked out at 0%.
On the same count and under the same terms, the figure for `O=C(NCC1CC1)c1ccc(-c2cc(C(=O)NC3CC3)ccc2F)cc1` [GW810445] is 0%; for `COc1cc2ncn(-c3cc(OCC4CCCCC4)c(C(N)=O)s3)c2cc1OC` [GSK204559] it is 0%.
Same read-out and setting: in the case of `COc1cccc(OC)c1C(=O)Nc1cccc(-c2nn3ccccc3c2-c2ccnc(Nc3cccc(F)c3)n2)c1` [GSK361065] it was 0%.
Take `COC(=O)Nc1nc2cc(Oc3ccc(NC(=O)Nc4cc(C(F)(F)F)ccc4Cl)cc3)ccc2[nH]1.Cl` [GW697465]: the “%Inh” value is listed as 8%.
On the same count and under the same terms, in the case of `Cl.Cl.NC[C@H](CC1CCCCC1)NC(=O)c1ccc(-c2ccnc3[nH]ccc23)s1` [GSK1581428] it was 0%; in that of `CN1CCN(CCCNc2nccc(-c3c(-c4ccc(F)cc4)nn4cc(C(N)=O)ccc34)n2)CC1` [GW622475], 9%; in that of `O=C(NOCC1CC1)c1cc(Br)c(F)c(F)c1Nc1ccc(I)cc1Cl`, 0%.
Same read-out and setting: the figure for `CC(=O)Nc1ccc(-c2cc3ncnc(SCC(=O)O)c3s2)cc1` is 2%; for `OCCn1cc(-c2cnc3nnn(Cc4ccc5ncccc5c4)c3n2)cn1` it is 0%.
Still for that read-out and setting: in the case of `CCCC(=O)Nc1n[nH]c2ncccc12` [SB-601436] it was 0%; in that of `CN(c1ccc2c(c1)nc(NCc1ccc(F)cc1)n2C)c1ccnc(Nc2ccc(CS(C)(=O)=O)cc2)n1.Cl` [GW813244], 17%; in that of `Cl.c1ccc(Oc2ccc(Nc3ccnc4cc(-c5ccc(CN6CCNCC6)o5)ccc34)cc2)nc1` [GW567142], 0%.
For the compound `Cc1ccc(C(=O)Nc2ccc(Oc3ccc4nc(NC(=O)C5CC5)cn4c3)c(F)c2)c(=O)n1-c1ccccc1`, the “%Inh” value is on record as 0%.
Same read-out and setting: the figure for `CN(c1cccc(CNc2nc(Nc3ccc4c(c3)CC(=O)N4)ncc2C(F)(F)F)c1)S(C)(=O)=O` is 0%; for `CCn1c(-c2nonc2N)nc2cncc(CNC3CCNCC3)c21.Cl` [SB-747651] it is 14%.

The test system of the next test is WNK2. Conditions: concentration: 1 μM,replicates: in singlicate; n = 1.
For the compound `CN1CCN(CCNc2nc3cc(Oc4ccc(NC(=O)Nc5cc(C(F)(F)F)ccc5F)cc4)ccc3[nH]2)CC1.Cl.Cl` [GW768504], the “%Inh” value was 0%.
The same measure, in the same setting: in the case of `CN(c1ccccc1CNc1nc(Nc2ccc3c(c2)CC(=O)N3)ncc1C(F)(F)F)S(C)(=O)=O` it was 0%; in that of `C[C@@H](Oc1cc(-n2cnc3ccc(-c4ccncc4)cc32)sc1C(N)=O)c1ccccc1Cl` [GSK483724], 63%.
Same read-out and setting: the figure for `CC(=O)c1c(-c2ccncc2)[nH]c(-c2ccncc2)c1C` [GW493036] is 0%; for `N#Cc1cccc(C(=O)NC2CCN(c3ccnc(Nc4ccc(F)cc4)n3)C2)c1` (centres unmarked) [GSK1379708] it is 0%; for `CS(=O)(=O)c1cccc(CNc2nc(Nc3ccc4c(c3)[C@@H]3C[C@@H]4CNC3=O)ncc2C(F)(F)F)c1` it is 0%.
Still for that read-out and setting: in the case of `CCN1CCN(CCCC(=O)Nc2n[nH]c3nc(-c4ccc(O)cc4)c(Br)cc23)CC1` [SB-731579] it was 0%; in that of `Cc1ccc(Nc2ccnc(Nc3ccc4c(c3)CS(=O)(=O)C4)n2)cc1O.Cl` [GW579362], 33%; in that of `C[C@@H](Oc1cc(-n2cnc3cc(-c4cnn(C)c4)ccc32)sc1C(N)=O)c1ccccc1Cl` [GSK580432], 91.4%.
With `O=C1NCCc2[nH]c(-c3ccncc3)cc21`, the “%Inh” value is listed as 26%.
Same read-out and setting: in the case of `c1ccc(Oc2ccc(Nc3ccnc4ccc(-c5ccccn5)cc34)cc2)cc1` [GW407034] it was 25%.
Still for that read-out and setting: the figure for `NC(=O)Nc1sc(-c2ccc(F)cc2)cc1C(N)=O` [GW789449] is 0%; for `COc1cccc(CNC(=O)NC2CCN(c3ccnc(Nc4cc(OC)c(OC)c(OC)c4)n3)C2)c1` (centres unmarked) [GSK1379765] it is 33%.
The same measure, in the same setting: in the case of `COC(=O)c1cccc(NC(=O)NC2CCN(c3ccnc(Nc4cc(OC)c(OC)c(OC)c4)n3)C2)c1` (centres unmarked) [GSK1379767] it was 24%; in that of `CC(=O)Nc1nc2cnc(Nc3cc(NC(=O)c4cccc(CC(C)(C)C#N)c4)ccc3C)nc2s1`, 47%.
For the compound `C[C@@H]1CNc2c(sc3ccc4nc(-c5ccncc5)ccc4c23)C(=O)N1`, the “%Inh” value is recorded as 0%.
Same read-out and setting: in the case of `Cl.Nc1n[nH]c2cc(-c3ccccn3)ccc12` [GSK2189892] it was 5%; in that of `COc1cc2c(Nc3ccc(NC(=O)c4ccccc4)cc3)ncnc2cc1OCCCN1CCOCC1` [GSK301329], 31%.
Regarding `Cc1ccc2c(-c3ccnc(Nc4ccc(C(F)(F)F)cc4)n3)cnn2n1` [GW819776], the “%Inh” value worked out at 0%.
On the same count and under the same terms, the figure for `CC(C)S(=O)(=O)N1CCN(Cc2ccc3c(c2)nc(NC(=O)c2ccsc2)n3C[C@H](O)c2ccccc2)CC1` [GW635815] is 0%; for `NC(=O)c1ccc(-c2cc3ncnc(SCC(=O)O)c3s2)cc1` it is 0%.
Still for that read-out and setting: in the case of `CCn1c(-c2nonc2N)nc2cncc(Br)c21` [SB-738004] it was 8%.
Same read-out and setting: the figure for `O=C(NCC1CC1)c1ccc(-c2cc(C(=O)NC3CC3)ccc2F)cc1` [GW810445] is 24%; for `COc1cc2ncn(-c3cc(OCC4CCCCC4)c(C(N)=O)s3)c2cc1OC` [GSK204559] it is 0%.
On to `COc1cccc(OC)c1C(=O)Nc1cccc(-c2nn3ccccc3c2-c2ccnc(Nc3cccc(F)c3)n2)c1` [GSK361065], for which the “%Inh” value came out at 0%.
Same read-out and setting: in the case of `COC(=O)Nc1nc2cc(Oc3ccc(NC(=O)Nc4cc(C(F)(F)F)ccc4Cl)cc3)ccc2[nH]1.Cl` [GW697465] it was 11%; in that of `Cl.Cl.NC[C@H](CC1CCCCC1)NC(=O)c1ccc(-c2ccnc3[nH]ccc23)s1` [GSK1581428], 0%; in that of `CN1CCN(CCCNc2nccc(-c3c(-c4ccc(F)cc4)nn4cc(C(N)=O)ccc34)n2)CC1` [GW622475], 8%.
Take `O=C(NOCC1CC1)c1cc(Br)c(F)c(F)c1Nc1ccc(I)cc1Cl`: the “%Inh” value came out at 0%.
On the same count and under the same terms, the figure for `CC(=O)Nc1ccc(-c2cc3ncnc(SCC(=O)O)c3s2)cc1` is 0%; for `OCCn1cc(-c2cnc3nnn(Cc4ccc5ncccc5c4)c3n2)cn1` it is 0%; for `CCCC(=O)Nc1n[nH]c2ncccc12` [SB-601436] it is 0%.
The same measure, in the same setting: in the case of `CN(c1ccc2c(c1)nc(NCc1ccc(F)cc1)n2C)c1ccnc(Nc2ccc(CS(C)(=O)=O)cc2)n1.Cl` [GW813244] it was 3%; in that of `Cl.c1ccc(Oc2ccc(Nc3ccnc4cc(-c5ccc(CN6CCNCC6)o5)ccc34)cc2)nc1` [GW567142], 16%; in that of `Cc1ccc(C(=O)Nc2ccc(Oc3ccc4nc(NC(=O)C5CC5)cn4c3)c(F)c2)c(=O)n1-c1ccccc1`, 0%.
On the same count and under the same terms, in the case of `CN(c1cccc(CNc2nc(Nc3ccc4c(c3)CC(=O)N4)ncc2C(F)(F)F)c1)S(C)(=O)=O` it was 0%.
With `CCn1c(-c2nonc2N)nc2cncc(CNC3CCNCC3)c21.Cl` [SB-747651], the “%Inh” value is recorded as 0%.
